# Test results from PubChem BioAssay (NCI).
# This is part of a sample that, as a whole, favours compounds with a hit. Of some 83,000 tested, about 20% had one in any assay.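 Single-dose data. Exposure time 48 hours. Values below 10 considered active.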 Values without a mark were called inactive. Calls of active or inactive are those of the source.
# Legend:
# Assay in all cases: NCI-60 one-dose screen, 48 h (100 = growth as untreated, 0 = no growth, -100 = all killed)
# Conditions in all cases: 10 µM unless noted
# BT-549 breast = tested on: BT-549 breast
# MDA-MB-435 melanoma = tested on: MDA-MB-435 melanoma
# SW-620 colon = tested on: SW-620 colon
# MCF7 breast = tested on: MCF7 breast
# HCT-116 colon = tested on: HCT-116 colon
# HCC-2998 colon = tested on: HCC-2998 colon
# KM12 colon = tested on: KM12 colon
SMILES,growth (BT-549 breast),growth (MDA-MB-435 melanoma),growth (SW-620 colon),growth (MCF7 breast),growth (HCT-116 colon),growth (HCC-2998 colon),growth (KM12 colon)
O=C(CCN1CCCC1)Nc1ccc2c(NCc3ccccc3)c3ccccc3nc2c1,16.8%,-5.11% (active),-20.4% (active),-5.67% (active),-15.5% (active),-37.4% (active),-2.03% (active)
O=C(O)c1ccc(-c2nn(-c3ccc(C(F)(F)F)cc3)cc2CNc2ccc(Oc3ccccc3)cc2)cc1,90.6%,87.5%,93.9%,70.3%,60.8%,115%,59.5%
O=C(Nc1ccc(F)cc1)Nc1ccc(NC(=O)c2cc(Cl)nc3ccccc23)cc1,37.2%,73.8%,65%,69%,56.9%,–,58.5%
Cc1ccc(NC(C(=O)c2ccccc2)c2ccccc2)cc1 (stereo not given),42.2%,30.6%,67.1%,38.5%,35.6%,55.1%,23.7%
Cc1cc2c(C(=O)NCC#N)cccc2n1-c1nc2c(c(NCc3ccccc3)n1)CCCC2,-34.8% (active),-59.8% (active),2.79% (active),1.12% (active),-14.4% (active),-87.6% (active),-38.7% (active)
NC(=NCCCOc1ccc(F)cc1)Nc1ccc(I)cc1,74.8%,64.4%,67.1%,10%,58.7%,29.2%,87.8%
CC(C)(C)c1cc(/C=N/NC(=O)c2ccccc2NC(=O)c2cccs2)c(O)c(C(C)(C)C)c1,57.4%,51.8%,17.1%,18.1%,9.85% (active),30.9%,25.6%
N#CC1C(C#N)C(C(=O)c2ccc(Br)cc2)N2c3ccccc3C=CC12 (stereo not given),93.2%,16%,66.4%,13%,68.5%,50.7%,22.3%
C=C1C(=O)O[C@H]2[C@H]1CC/C(COC(=O)NCc1c[nH]c3ccc(Cl)cc13)=C\CC[C@@]1(C)O[C@@H]21,-65.6% (active),-88.4% (active),-74.3% (active),17.2%,-90.1% (active),70.4%,13.8%
COc1ccc(-c2cnc3c(-c4cccc5ncccc45)cnn3c2)cc1,37.1%,58%,73.8%,72.2%,11.9%,90.7%,69.3%
O=c1c2c(c(=O)n1O)c1c3ccc[nH]c3nc1c1nc3[nH]cccc3c12,80.9%,96.3%,62.4%,73.5%,72.7%,84.9%,97.1%
Clc1ccc(-c2ccc(CNCC3CCNCC3)o2)c(-c2ccccc2)c1,-5.56% (active),-92% (active),-85.9% (active),-73.9% (active),-87.2% (active),-77.6% (active),-84.2% (active)
CC(C)(C)CC(C)(C)n1nnnc1C(NC12CC3CC(CC(C3)C1)C2)c1ccccc1 (stereo not given),93.2%,98.3%,98.9%,88.9%,66.8%,–,101%
NC(=NCCCOc1ccc(F)cc1)Nc1ccc(Cl)cc1,52.8%,46.8%,56.9%,7.28% (active),16.5%,40.8%,76.7%
COc1cc(/C=C\C(=O)O)ccc1OCc1ccccc1,112%,119%,105%,96%,95.2%,104%,104%
Oc1ccc(OCCOc2ccc(O)cc2)cc1,54.7%,47.2%,50.2%,55.7%,55.9%,47.1%,29.2%
COc1cc2nc(-c3ccc(Cl)cc3)cc(OCCCN3CCOCC3)c2cc1OC,44.9%,10.2%,65%,50.2%,21.1%,66.8%,29.7%
C[C@H]1[C@H]2[C@H]3CC[C@@H]4[C@@]5(C)CC[C@H](O)C(C)(C)[C@@H]5CC[C@@]4(C)[C@]3(C)CC[C@]23CO[C@]1(C)[C@@H](C(=O)/C=C\c1ccco1)C3,105%,17.8%,97.1%,101%,100%,–,100%
NC1[C@H](c2c[nH]c3ccccc23)c2c([nH]c3ccccc23)[C@H]1c1c[nH]c2ccccc12 (stereo not given in full),105%,100%,96.3%,90.8%,74.2%,97.3%,91%
Cn1nc(CC#N)c2c(=N)n(N)cnc21,122%,107%,104%,100%,119%,120%,102%
Cc1cnc(C(=O)Nc2nc3ccc(S(=O)(=O)Nc4ccc(C(C)(C)C)cc4)cc3[nH]2)cn1,26.7%,-64.6% (active),18.6%,22.4%,14.2%,–,22.9%
CC(C)(C)c1cc(C=O)cc(C(C)(C)C)c1O,92.5%,111%,97.7%,–,92.9%,93.6%,99.6%
COc1ccc(C(=O)c2cc(C)c(OC)c(C)c2)c(OC)c1NC(C)=O,16.3%,-65.2% (active),21.2%,20.8%,8.06% (active),13.8%,8.12% (active)
CCCCCN1C=C/C(=C\C(=O)n2ccc3ccccc32)c2ccccc21,96.9%,96.1%,85.2%,73.5%,72.6%,107%,89.2%
N#C/C(=C\c1c(-c2ccccc2)[nH]c2ccccc12)C(=O)c1ccc(Cl)cc1,64.7%,13.5%,21.1%,-27.9% (active),30.9%,30.7%,20%
